TDP1 cell CPT = growth inhibition of DT40 Tdp1-/-;hTDP1 cells with camptothecin (screen for TDP1 inhibitors); chicken DT40 Tdp1-/-;hTDP1 cells + 20 nM CPT, ATP luminescence, 48 h; Potency, µM (highest dose often 46.2 µM), for the others: at the top dose activity change, negative = growth inhibition, hits mostly inhibitors; hit rate 12% among 420,000; also: % is scaled to controls: 0 for no effect and ±100 for the full control effect; nearly all actives have a fitted effect of over 55% in size
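Cell growth measured by CellTiter-Glo luminescence after a minimum 48 h, 37 C compound exposure with 20 nM CPT in Tdp1-knockout DT40 cells stably expressing hTDP1, seeded 400/well; qHTS titration format.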
TDP1 cell noCPT = qHTS for Inhibitors of human tyrosyl-DNA phosphodiesterase 1 (TDP1): qHTS in cells in absence of CPT; DT40 Tdp1-/- hTDP1 cells, no CPT, ATP luminescence, 48 h; Potency, µM (highest dose often 46.2 µM), for the others: top-dose activity change, negative = growth inhibition, usual class: inhibitors; hit rate 15% among 420,000; AID 686978, 2013; also: % is scaled to controls: 0 for no effect and ±100 for the full control effect; nearly all actives have a fitted effect of over 55% in size
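A cellular qHTS used chicken DT40 cells lacking endogenous Tdp1 but carrying stably transfected human TDP1. Compounds were applied without camptothecin, and cell growth kinetics were judged by ATP-dependent luminescence after ≥48 hr.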
ClpP mod = qHTS Assay for Activators of ClpP | purified B. subtilis ClpP, FRET peptide cleavage, 20 min | Potency, µM (highest dose often 57.5 µM), for inactives: at the highest dose activity change, negative = active | hit rate 1.9% among 340,000 | ATP-dependent Clp protease proteolytic subunit (Bacillus subtilis (strain 168)), P80244 | AID 651965, 2013; active = well fitted falling curve with a large enough effect; inconclusive = small, poorly fitted or top-dose-only effect; inactive = no such curve, though single readings can be large or run the other way; also: the source files actives as falling curves though it sought activators and does not explain the sign; nearly all actives have a fitted effect of over 65% in size
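Purified B. subtilis ClpP, 10 microg/mL final in Tris/HCl pH8 with KCl, BSA, glycerol and Tween-20, cleaved an Abz/nitrotyrosine-quenched decapeptide. Fluorescence (ex 320, em 430) was read at 0 and 20 min at room temperature. Delta was normalized to 5.8 microM ADEP and DMSO/no-enzyme controls.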
TDP1 block = blocks human tyrosyl-DNA phosphodiesterase 1 | recombinant TDP1, AlphaScreen DNA substrate cleavage | Potency, µM (titrated, usually from 130 µM), for the others: top-dose activity change, negative = inhibition, most hits filed as inhibitors | hit rate 0.28% among 350,000 | AID 485290; also: % is scaled to controls: 0 for no effect and ±100 for the full control effect; nearly all actives have a fitted effect of over 40% in size
Target sequence (Q9NUW8 whole entry, looked up): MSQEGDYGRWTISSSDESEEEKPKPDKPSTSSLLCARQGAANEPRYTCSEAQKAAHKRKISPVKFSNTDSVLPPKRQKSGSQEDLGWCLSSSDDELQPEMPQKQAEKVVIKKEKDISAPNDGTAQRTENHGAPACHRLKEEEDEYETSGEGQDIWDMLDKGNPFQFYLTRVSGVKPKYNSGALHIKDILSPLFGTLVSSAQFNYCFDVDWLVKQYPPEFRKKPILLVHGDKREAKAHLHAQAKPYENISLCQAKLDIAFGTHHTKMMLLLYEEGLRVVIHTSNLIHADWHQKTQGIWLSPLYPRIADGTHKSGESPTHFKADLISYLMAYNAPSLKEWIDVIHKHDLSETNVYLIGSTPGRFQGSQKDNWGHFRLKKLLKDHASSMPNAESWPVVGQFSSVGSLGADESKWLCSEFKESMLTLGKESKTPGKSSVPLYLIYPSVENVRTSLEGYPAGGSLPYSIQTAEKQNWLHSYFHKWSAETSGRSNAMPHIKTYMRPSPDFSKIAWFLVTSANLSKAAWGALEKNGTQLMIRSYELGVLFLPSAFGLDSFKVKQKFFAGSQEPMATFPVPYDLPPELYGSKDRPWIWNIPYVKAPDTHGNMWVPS
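AlphaScreen read-out: signal falls as enzyme removes the 3' tyrosine-FITC from a 5'-biotinylated DNA oligo (15 nM, 5 min, RT). Enzyme was E. coli-made recombinant Tdp1 at 1 nM, exposed to compound for 15 min beforehand; beads 10 ug/ml, 10 min.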
* marks the source's active call; other numbers are inactive results; ? = inconclusive; nt = not tested or not shown; [ ] = dose if it differs, or a comment. This is a sample that favours compounds with a hit; in the whole collection about 17% have one here. Unless noted, calls follow the shape of the dose curve; as a rule, active = well fitted curve in the direction sought with a large enough effect; inconclusive = small, poorly fitted or top-dose-only effect, or another doubt; inactive = no such curve, though single readings can be large; an effect the other way counts as inactive or inconclusive. Potency is read from the fitted curve at half-maximal effect.

SMILES | TDP1 cell CPT | TDP1 cell noCPT | ClpP mod | TDP1 block
CC(=O)Nc1ccc(NC(=O)COc2cccc3ccccc23)cc1 | 9.2µM* | 8.2µM* | 0% | nt
O=S1(=O)CC(N2CCN(CCO)CC2)CN1Cc1cn(Cc2ccc(F)cc2)nn1 (stereo not drawn) | 9% | 10% | 1% | nt
CCN1CCN(C(=O)c2ccc3c(c2)N(Cc2ccc(Cl)cc2)C(=O)c2ccccc2S3=O)CC1 (stereo not drawn) | ? | ? | 1% | 7%
COc1ccc(/C=C/C(=O)NC(=S)Nc2ccc(C(=O)O)cc2)cc1 | -12% | 3% | -7% | 89µM*
O=C(COC(=O)Cn1[nH]c(=O)c2ccccc2c1=O)NNC(=O)c1ccccc1 | -10% | 17% | -11% | 0%
Cc1ccc(C)c(N2C(=O)N(Cc3cc(=O)n4ccccc4n3)c3ccccc3S2(=O)=O)c1 | ? | ? | 5% | 0%
CCOCc1cc(CN2CCN(c3cccc(C(F)(F)F)c3)CC2)c(O)c2ncccc12 | 6.5µM* | 6.5µM* | 1% | 13%
CC(C)(C)c1ccc(S(=O)(=O)N2CCCCC2C(=O)NCc2ccccn2)cc1 (stereo not drawn) | 23µM* | ? | -1% | 2%
COc1cccc(C2CC(c3ccccc3Cl)Nc3nc(N)nn32)c1 (stereo not drawn) | 1% | -10% | -3% | 9%
COc1cc2ccccc2cc1C(=O)Nc1cccnc1 | -11% | ? | -16% | 2%
O=C(c1ccc(-n2cccc2)cc1)N1CCN(Cc2ccccc2)CC1 | ? | ? | -2% | 7%
COc1ccc(C)cc1Nc1c2c(nc3ccccc13)CCC2 | 3.3µM* | 2.6µM* | -4% | 0%
OCCCCNCc1ccc(OCc2ccc(Cl)cc2Cl)cc1 | 21µM* | 23µM* | 0% | 11%
Cc1cccc(N2CCN(C(c3ccc(F)cc3)c3nnc(-c4ccccc4)o3)CC2)c1C (stereo not drawn) | ? | 16µM* | ? | 2%
c1ccc(Nc2c3c(nc4ccccc24)CCC3)cc1 | 5.2µM* | 15µM* | nt | 3%
Cc1ccc(N2C(=N)/C(=C3/Nc4ccccc4S3)C(c3ccccc3)C2=O)cc1 (stereo not drawn) | ? | 4.6µM* | -1% | 8%
Cc1ccc(CN2CCC(CNc3ncnc4onc(-c5ccc(F)cc5)c34)CC2)cc1 | -40% | 23µM* | 5% | 6%
CCc1ccc(-c2cc(C(=O)N/N=C/c3c[nH]c4ccccc34)[nH]n2)cc1 | 16µM* | 6.5µM* | -29% | 8%
O=C1CCCC/C=C\C[C@H](CC(=O)N(CCO)Cc2ccccc2)C(=O)N[C@@H](Cc2ccccc2)CO1 | ? | ? | 0% | 2%
CCc1ccc(C(C)(O)C(CN2CCOCC2)c2ccccc2)cc1 (stereo not drawn) | 21µM* | 21µM* | nt | nt
COc1ccc(CNC(=O)COc2cc3c(c4oc(=O)cc(C)c24)CCC(C)(C)O3)cc1 | ? | ? | 5% | nt
COc1ccccc1N1CCN(S(=O)(=O)CCNC(=O)c2ccco2)CC1 | 3% | -1% | -2% | nt
Cc1ccc(C(=O)c2coc3c2C(=O)C(=O)c2ccccc2-3)cc1 | 3.3µM* | 4.6µM* | 1% | 7%
O=C(c1cccn1-c1nnc(N2CCCC2)s1)N1CCN(c2ccccc2)CC1 | ? | -19% | -1% | 3%
Clc1cccc(CN2CCC3CC2c2cc(N4CCCCC4)ccc23)c1 (stereo not drawn) | -20% | ? | -1% | nt
SMILES | TDP1 cell CPT | TDP1 cell noCPT | ClpP mod | TDP1 block
COc1c(O[C@@H]2O[C@H](CO)[C@@H](O)[C@H](O)[C@H]2O)cc2c(c1OC)-c1ccc(SC)c(=O)cc1C(NC(C)=O)CC2 (stereo partly drawn) | 8% | 5% | -1% | nt
C#CCNC(=O)C1=C[C@H](c2csc3ccccc23)C[C@H](OCc2ccc(CO)cc2)O1 | ? | 16µM* | 0% | 4%
O=C(Nc1cccc(C(F)(F)F)c1)OCCN1CCN(Cc2ccccc2)CCC1=O | 21µM* | ? | -1% | 7%
c1ccc(CSC2=NCCCN2)cc1 | 3% | 0% | -1% | 1%
CSCCC(C(=O)NC(C)(C)C)n1c(-c2ccc(C)cc2)nc2ccccc21 (stereo not drawn) | ? | ? | -17% | nt
COc1ccccc1-c1nc(SCC(=O)NCc2ccc(C)cc2)c2c(=O)n(C)c(=O)n(C)c2n1 | -10% | -15% | 1% | 3%
C/C(=N/NC(=O)c1ccc(-c2ccccc2)cc1)c1cc(O)cc(O)c1 | 21µM* | 16µM* | -1% | 6%
COCCNc1nc(Nc2ccc(C(=O)OC)cc2)c2sccc2n1 | 12µM* | 16µM* | 4% | nt
CC1(C)NC(=O)N(CCCCOc2ccccc2[N+](=O)[O-])C1=O | nt | nt | nt | 6%
COc1ccc(OC)c(N(CC(=O)NCc2ccccc2)S(=O)(=O)c2ccccc2)c1 | 12µM* | ? | 0% | 8%
COC(=O)C(C(=O)OC)[C@@H]1O[C@@]23COC=C[C@]2(C)[C@H]3c2ccccc21 | nt | nt | nt | 9%
COCCN1CCN(c2c3c(nc4cc(-c5cccc(F)c5)nn24)CCC3)CC1 | ? | 23µM* | -5% | 2%
O=C(Cc1cccs1)NNC(=S)NC(=O)c1ccccc1 | ? | 15µM* | -1% | 11%
COc1cccc(C2CC(c3ccc(Cl)cc3Cl)Nc3nc(N)nn32)c1 (stereo not drawn) | ? | 23µM* | -4% | 8%
O=C(CSc1ccc(Cl)cc1)N1CCN(c2c(Cl)cccc2[N+](=O)[O-])CC1 | 16µM* | 15µM* | -1% | 4%
CCc1cccc2c(C(=O)CN3C(=O)NC(C)(c4cccc5ccccc45)C3=O)c[nH]c12 (stereo not drawn) | ? | ? | 0% | 5%
CCOC(=O)c1c(C)[nH]c(C)c1S(=O)(=O)N1CCOCC1 | 8% | 11% | 1% | -3%
CC(=O)N/C(=C\c1ccccc1)C(=O)OCC(=O)NC(=O)c1ccccc1 | -28% | -9% | nt | 1%[0.505 µM]
COc1cc(/C=C(\CC(=O)O)c2nc3ccccc3s2)ccc1OCC(=O)Nc1ccccc1F | -2% | ? | -26% | nt
O=C(Nc1ncccc1O)c1ccc(S(=O)(=O)Nc2ccccc2)cc1 | 5.2µM* | 5.2µM* | nt | nt
O=C(CN1C(=O)C2C3C=CC(C3)C2C1=O)OCC(=O)c1ccc(Cl)c([N+](=O)[O-])c1 (stereo not drawn) | 21µM* | ? | 2% | nt
CCOC(=O)c1cc(-c2ccc(OC)cc2)n(CCC(=O)NCCc2ccc(OCC)c(OCC)c2)c1C | ? | ? | -2% | 2%
Cc1sc2ccccc2[n+]1CC(=O)O | -9% | -7% | nt | -2%
Cc1c(NC(=O)c2cccc(NC(=O)COc3ccc(C#N)cc3)c2)c(=O)n(-c2ccccc2)n1C | -9% | -47% | nt | 3%
Cc1ccccc1NC(=O)N1CCc2c(sc3c2CCCC3)C1c1ccccc1 (stereo not drawn) | ? | ? | -2% | -4%
O=C(NCc1ccc(F)cc1)c1cnn2ccccc12 | -29% | -17% | 5% | 0%

From PubChem BioAssay
